Assays:
Experiment in all cases: universal protein binding microarray (PBM); transcription factors of Arabidopsis thaliana; high values mean tight binding
Conditions in all cases: protein: recombinant; tags: GST; chain copies: 2; dsDNA, one strand shown
[1] = target: T1, GST-ANAC092(1-176) (Arabidopsis thaliana, UniProt Q9FKA0 1-176)
T1 sequence: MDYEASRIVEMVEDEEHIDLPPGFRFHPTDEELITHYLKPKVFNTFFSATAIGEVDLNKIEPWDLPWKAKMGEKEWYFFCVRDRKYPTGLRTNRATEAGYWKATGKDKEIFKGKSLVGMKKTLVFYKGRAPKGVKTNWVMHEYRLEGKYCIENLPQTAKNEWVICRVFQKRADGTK
Summary of the method: (§1)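 Binding is expressed as the normalised enrichment score (E-score). Proteins carrying a GST tag, whether NAC-domain, full-length or DNA-binding-domain forms, were induced in cells, and zinc acetate was added for zinc-finger proteins. After purification on glutathione–Sepharose 4B and quantification by A280 or anti-GST western blot, each was applied in duplicate at 200 to 500 nM final to custom all-10-mer Agilent 4 × 180K arrays made double-stranded by primer extension. Gapped and ungapped 8-mers were scored.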

[2] = target: T2, GST-ANAC019 NAC domain (Arabidopsis thaliana, UniProt Q9C932 14-162)
T2 sequence: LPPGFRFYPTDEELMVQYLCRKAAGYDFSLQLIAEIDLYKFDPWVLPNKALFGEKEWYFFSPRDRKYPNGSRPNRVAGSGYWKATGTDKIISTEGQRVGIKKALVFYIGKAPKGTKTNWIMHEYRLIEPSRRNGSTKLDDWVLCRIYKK
Summary of the method: as §1

[3] = target: T3, GST-ANAC055(1-171) (Arabidopsis thaliana, UniProt Q9LDY8 1-171)
T3 sequence: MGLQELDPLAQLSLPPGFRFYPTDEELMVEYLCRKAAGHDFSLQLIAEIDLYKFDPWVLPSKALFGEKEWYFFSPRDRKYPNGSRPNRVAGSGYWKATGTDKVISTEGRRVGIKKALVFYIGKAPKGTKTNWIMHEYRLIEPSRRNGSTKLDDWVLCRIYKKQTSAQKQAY
Summary of the method: as §1

[4] = target: T4, GST-ATAF1 NAC domain (Arabidopsis thaliana, UniProt Q39013 7-158)
T4 sequence: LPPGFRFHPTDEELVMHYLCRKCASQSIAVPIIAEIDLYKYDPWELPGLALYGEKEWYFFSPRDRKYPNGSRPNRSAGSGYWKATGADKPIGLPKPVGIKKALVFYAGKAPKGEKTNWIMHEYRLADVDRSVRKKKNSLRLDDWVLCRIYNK
Summary of the method: as §1

[5] = target: T5, GST-ANAC092(1-285) full length (Arabidopsis thaliana, UniProt Q9FKA0 1-285)
T5 sequence: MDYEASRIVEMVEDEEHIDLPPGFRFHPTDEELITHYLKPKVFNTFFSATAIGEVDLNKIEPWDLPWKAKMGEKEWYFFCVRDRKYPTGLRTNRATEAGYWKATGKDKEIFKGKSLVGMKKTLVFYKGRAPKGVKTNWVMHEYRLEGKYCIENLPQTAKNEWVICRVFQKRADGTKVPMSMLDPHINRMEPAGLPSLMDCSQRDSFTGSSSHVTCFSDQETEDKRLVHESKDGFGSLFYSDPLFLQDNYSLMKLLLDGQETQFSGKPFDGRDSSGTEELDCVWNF
Summary of the method: as §1

[6] = target: T6, GST-NAP(1-166) (Arabidopsis thaliana, UniProt O49255 1-166)
T6 sequence: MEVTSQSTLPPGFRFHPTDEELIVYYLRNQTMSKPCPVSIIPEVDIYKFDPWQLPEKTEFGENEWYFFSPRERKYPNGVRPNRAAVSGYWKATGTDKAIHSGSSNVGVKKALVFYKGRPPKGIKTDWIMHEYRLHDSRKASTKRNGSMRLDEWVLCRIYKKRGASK
Summary of the method: as §1

[7] = target: T7, GST-NST2(1-184) (Arabidopsis thaliana, UniProt Q9M274 1-184)
T7 sequence: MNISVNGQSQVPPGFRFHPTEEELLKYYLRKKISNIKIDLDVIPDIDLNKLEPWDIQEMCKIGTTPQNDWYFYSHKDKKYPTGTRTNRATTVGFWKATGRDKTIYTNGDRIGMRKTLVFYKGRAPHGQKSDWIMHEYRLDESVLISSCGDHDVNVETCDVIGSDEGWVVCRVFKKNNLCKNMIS
Summary of the method: as §1

[8] = target: T8, GST-SND1(1-203) (Arabidopsis thaliana, UniProt Q9LPI7 1-203)
T8 sequence: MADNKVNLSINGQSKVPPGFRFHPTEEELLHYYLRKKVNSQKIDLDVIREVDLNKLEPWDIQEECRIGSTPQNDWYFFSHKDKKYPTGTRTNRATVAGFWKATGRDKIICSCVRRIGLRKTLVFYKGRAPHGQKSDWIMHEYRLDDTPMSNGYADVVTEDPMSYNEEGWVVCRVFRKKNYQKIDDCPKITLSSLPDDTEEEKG
Summary of the method: as §1

[9] = target: T9, GST-VND3 NAC domain (Arabidopsis thaliana, UniProt Q9FH59 12-162)
T9 sequence: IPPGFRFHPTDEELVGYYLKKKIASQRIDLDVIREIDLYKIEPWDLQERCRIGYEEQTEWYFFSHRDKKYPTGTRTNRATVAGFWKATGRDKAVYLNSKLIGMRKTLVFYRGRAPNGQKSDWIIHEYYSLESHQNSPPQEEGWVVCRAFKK
Summary of the method: as §1

[10] = target: T10, GST-VND7 NAC domain (Arabidopsis thaliana, UniProt Q9C8W9 9-158)
T10 sequence: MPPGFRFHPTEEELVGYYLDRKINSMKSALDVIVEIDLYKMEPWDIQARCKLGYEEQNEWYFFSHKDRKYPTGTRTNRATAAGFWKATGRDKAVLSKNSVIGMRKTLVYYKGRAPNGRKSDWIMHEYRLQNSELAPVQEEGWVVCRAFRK
Summary of the method: as §1

[11] = target: GST-NTL6(1-168) (Arabidopsis thaliana, UniProt Q9SCK6 1-168)
Chain of GST-NTL6(1-168) (Q9SCK6 1-168): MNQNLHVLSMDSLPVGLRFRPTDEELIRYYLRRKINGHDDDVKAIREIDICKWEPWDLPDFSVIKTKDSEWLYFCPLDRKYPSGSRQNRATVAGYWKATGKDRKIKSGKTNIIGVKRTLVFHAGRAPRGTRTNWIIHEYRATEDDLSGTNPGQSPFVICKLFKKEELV
Summary of the method: as §1

[12] = target: T11, GST-NTL8 NAC domain (Arabidopsis thaliana, UniProt Q9XIN7 14-156)
T11 sequence: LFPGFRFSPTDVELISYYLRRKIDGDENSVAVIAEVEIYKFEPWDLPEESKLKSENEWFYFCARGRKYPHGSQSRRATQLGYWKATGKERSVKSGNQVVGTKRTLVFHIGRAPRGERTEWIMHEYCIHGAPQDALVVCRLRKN
Summary of the method: as §1

Row | Sequence | binding signal [1] [E-score] | binding signal [2] [E-score] | binding signal [3] [E-score] | binding signal [4] [E-score] | binding signal [5] [E-score] | binding signal [6] [E-score] | binding signal [7] [E-score] | binding signal [8] [E-score] | binding signal [9] [E-score] | binding signal [10] [E-score] | binding signal [11] [E-score] | binding signal [12] [E-score]
1 | ACGTACGC | 0.212 | 0.202 | 0.16 | 0.26 | 0.402 | 0.274 | 0.193 | 0.253 | 0.252 | 0.209 | – | –
2 | GCCGTGTA | 0.341 | 0.44 | 0.345 | 0.314 | 0.402 | 0.235 | 0.0515 | 0.0913 | 0.347 | 0.351 | – | –
3 | GAGGAAAA | 0.152 | – | – | 0.1 | 0.152 | – | – | 0.142 | 0.12 | 0.114 | 0.188 | 0.402
4 | ACGTAAAC | 0.397 | 0.427 | 0.355 | 0.321 | 0.43 | 0.368 | 0.317 | 0.404 | 0.402 | 0.266 | – | –
5 | GCAAGAAA | 0.295 | – | 0.0836 | 0.189 | 0.401 | – | 0.201 | 0.307 | 0.12 | 0.0827 | 0.306 | 0.229
6 | TAAAGCAA | 0.138 | – | – | – | 0.293 | – | 0.262 | 0.42 | 0.135 | 0.228 | 0.134 | 0.15
7 | ACGCTAAC | 0.43 | 0.143 | 0.0694 | 0.142 | 0.457 | 0.0585 | 0.289 | 0.454 | 0.127 | 0.113 | – | –
8 | ACACGTAA | 0.481 | 0.477 | 0.469 | 0.439 | 0.481 | 0.465 | 0.316 | 0.288 | 0.461 | 0.476 | – | –
9 | CACGCCAC | 0.481 | 0.33 | 0.268 | 0.293 | 0.488 | 0.292 | 0.298 | 0.386 | 0.168 | 0.271 | – | –
10 | ATACGTTA | 0.443 | 0.074 | 0.139 | 0.273 | 0.451 | 0.169 | 0.214 | 0.433 | 0.274 | 0.146 | – | –
11 | ATAACGTG | 0.446 | 0.0978 | 0.143 | 0.142 | 0.447 | 0.165 | 0.221 | 0.299 | 0.191 | 0.109 | – | –
12 | ATACGGCA | 0.419 | 0.361 | 0.353 | 0.365 | 0.433 | 0.411 | 0.0642 | 0.228 | 0.414 | 0.44 | – | –
13 | ACGTCATC | 0.418 | 0.288 | 0.285 | 0.291 | 0.449 | 0.343 | 0.214 | 0.411 | 0.327 | 0.273 | – | –
14 | ATACACGC | 0.39 | 0.19 | 0.185 | 0.21 | 0.423 | 0.256 | 0.167 | 0.0978 | 0.167 | 0.0693 | – | –
15 | ACACGTAT | 0.289 | 0.406 | 0.342 | 0.312 | 0.369 | 0.387 | 0.19 | 0.139 | 0.38 | 0.381 | – | –
16 | GTGGCGTA | 0.439 | 0.148 | 0.144 | 0.235 | 0.459 | 0.0567 | 0.3 | 0.471 | 0.138 | 0.0712 | – | –
17 | CACGCTTC | 0.37 | 0.184 | 0.165 | 0.212 | 0.437 | 0.109 | 0.188 | 0.232 | 0.111 | 0.127 | – | –
18 | ATGCGTGC | 0.429 | 0.276 | 0.217 | 0.21 | 0.452 | 0.273 | 0.221 | 0.292 | 0.191 | 0.138 | – | –
19 | ATGGCGTG | 0.443 | 0.196 | 0.138 | 0.17 | 0.456 | 0.161 | 0.227 | 0.249 | 0.151 | 0.155 | – | –
20 | ACGCAAGC | 0.466 | 0.35 | 0.295 | 0.148 | 0.478 | 0.294 | 0.299 | 0.417 | 0.344 | 0.332 | – | –
21 | ATGTCGTG | 0.267 | 0.419 | 0.371 | 0.289 | 0.336 | 0.2 | 0.0589 | 0.118 | 0.362 | 0.37 | – | –
22 | ACGCATCC | 0.388 | 0.216 | 0.194 | 0.195 | 0.431 | 0.256 | 0.173 | 0.397 | 0.16 | 0.231 | – | –
23 | CACACGTC | 0.33 | 0.214 | 0.221 | 0.248 | 0.405 | 0.172 | 0.079 | 0.157 | 0.199 | 0.176 | – | –
24 | AACACGGA | 0.298 | 0.413 | 0.397 | 0.299 | 0.274 | 0.268 | 0.173 | 0.0986 | 0.319 | 0.362 | – | –
25 | TCACGGCA | 0.398 | 0.473 | 0.438 | 0.385 | 0.429 | 0.344 | 0.177 | 0.16 | 0.45 | 0.456 | – | –
26 | CGCACGCA | 0.401 | 0.291 | 0.241 | 0.0589 | 0.42 | 0.291 | 0.213 | 0.229 | 0.213 | 0.232 | – | –
27 | TGCACGCA | 0.419 | 0.355 | 0.255 | 0.128 | 0.458 | 0.265 | 0.211 | 0.342 | 0.289 | 0.32 | – | –
28 | CGTACACG | 0.337 | 0.221 | 0.287 | 0.278 | 0.403 | 0.288 | 0.0623 | 0.0837 | 0.317 | 0.3 | – | –
29 | AGCGTGTA | 0.418 | 0.0634 | 0.112 | 0.136 | 0.436 | 0.198 | 0.22 | 0.274 | 0.129 | 0.163 | – | –
30 | ATTACGCA | 0.35 | 0.168 | 0.276 | 0.206 | 0.37 | 0.282 | 0.292 | 0.431 | 0.265 | 0.253 | – | –
